Sfp inh: inhibitors of Bacillus subtilis Sfp phosphopantetheinyl transferase. Biochemical Sfp PPTase activity, qHTS. Potency, µM, inactives show largest response in the series, negative = inhibition, most hits filed as inhibitors. 3.5% of 310,000 active;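 also: the enzyme is Sfp with the accession as filed and its product quenches rhodamine fluorescence; 0% = enzyme reaction without inhibitor and -100% = no enzyme wells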
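Fluorescence-quenching assay with 15 nM Sfp, 5 uM rhodamine-CoA and 12.5 uM BHQ-2-labelled ybbR peptide in pH 7.6 Hepes/MgCl2 buffer. Enzyme was pre-incubated with compound for 15 min at room temperature. Rate was taken from the 30-min fluorescence change (525/598 nm).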
IDH1 R132H inh: inhibitors of human mutant IDH1 R132H. O75874. IDH1-R132H enzyme, NADPH consumption, diaphorase/resazurin fluorescence. Potency, µM (series often up to 76.6 µM), inactives show top-dose activity change, negative = inhibition, usual class: inhibitors. 0.093% of 390,000 active; also: nearly all actives have a fitted effect of over 65% in size
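IDH1-R132H (0.5 ug/mL) preincubated 30 min with compound, then NADPH (0.016 mM) and alpha-KG (2 mM) added; 80 min at RT, pH 7.5. Remaining NADPH coupled via diaphorase/resazurin to fluorescence (540/590 nm); concentration-response curves normalized to no-enzyme control.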
PLK1 PBD inh: inhibitors of human PLK1 polo-box domain binding. 2.8% of 360,000 active. Potency, µM, for inactives: max response, negative = inhibition, usual class: inhibitors. Plk1 PBD binding of FITC phosphopeptide, fluorescence polarization. P53350; also: series mostly up to about 57 µM; nearly all actives have a fitted effect of over 65% in size
TrxR1 substrate: rat thioredoxin reductase 1 substrate activity. Potency, µM (titrated, usually from 114 µM), inactives show at the highest dose activity change, negative = substrate turnover. 0.01% of 390,000 active. O89049. purified TrxR1 substrate turnover, NADPH consumption readout. AID 588456; also: nearly all actives have a fitted effect of over 50% in size
Target sequence (O89049 whole entry, looked up): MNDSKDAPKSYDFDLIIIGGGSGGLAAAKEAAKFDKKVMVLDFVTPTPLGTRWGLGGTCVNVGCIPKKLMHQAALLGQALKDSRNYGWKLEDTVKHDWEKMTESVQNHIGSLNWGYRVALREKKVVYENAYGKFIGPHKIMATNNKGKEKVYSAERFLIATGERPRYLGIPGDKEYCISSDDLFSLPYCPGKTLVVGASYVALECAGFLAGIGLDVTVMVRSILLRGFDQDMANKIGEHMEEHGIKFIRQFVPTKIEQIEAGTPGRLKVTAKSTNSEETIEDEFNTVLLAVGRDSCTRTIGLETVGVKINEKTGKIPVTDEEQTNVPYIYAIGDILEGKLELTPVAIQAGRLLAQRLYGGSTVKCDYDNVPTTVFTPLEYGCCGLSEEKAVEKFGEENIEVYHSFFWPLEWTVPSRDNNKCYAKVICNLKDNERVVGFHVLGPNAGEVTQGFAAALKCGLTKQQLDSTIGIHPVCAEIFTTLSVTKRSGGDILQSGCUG
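Rat TrxR1, dispensed at 90 nM, was prereduced with 400 uM NADPH (final) for 5 min at ~22 deg C, then incubated with compound 15 min before 400 uM selenite. A first-read NADPH fluorescence drop versus no-compound background flagged substrates.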
rTrxR1 inhibitor: rat TrxR1 inhibition | O89049 | recombinant rTrxR1, NADPH fluorescence consumption, selenite substrate | Potency, µM (highest dose often 114 µM), inactives show at the highest dose activity change, negative = inhibition, usual class: inhibitors | 1% of 390,000 active | AID 588453; also: nearly all actives have a fitted effect of over 65% in size
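Rat TrxR1 (90 nM in the dispensed reagent) was pre-reduced with 400 uM NADPH for 5 min at room temperature, then incubated with compound for 15 min. After 400 uM selenite was added, NADPH fluorescence (Ex 340/Em 450 nm) was followed for 8 min.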
VDR inh: blocks the human vitamin D receptor; 0.93% of 400,000 active; AID 504847; VDR-SRC2-3 peptide fluorescence polarization, 2 h; P11473; Potency, µM, for inactives: max response, negative = inhibition, hits mostly inhibitors
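Fluorescence polarization assay measuring small-molecule disruption of VDR binding to the coregulator peptide SRC2-3. Compounds were pin-transferred (23 nl) into the reagent mix and incubated 2 h at room temperature before reading.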
The depositor's hits bear a star; ? = inconclusive; nt = no result shown; ! = repeats disagree; [ ] = remark or other dose. Only some compounds are listed: those with a hit (about 5.2% of all), similar ones and a draw of the others. Calls follow the shape of the dose curve; as a rule, active = well fitted curve in the direction sought with a large enough effect; inconclusive = small, poorly fitted or top-dose-only effect, or another doubt; inactive = no such curve, though single readings can be large; an effect the other way counts as inactive or inconclusive. Unless noted, % is scaled to controls: 0 for no effect and ±100 for the full control effect; potency is read from the fitted curve at half-maximal effect.

SMILES	Sfp inh	IDH1 R132H inh	PLK1 PBD inh	TrxR1 substrate	rTrxR1 inhibitor	VDR inh
O=c1oc2cc(O)ccc2cc1-c1nc2c(s1)CCc1ccccc1-2	56µM*	8%	3.8µM*	30%	-17%	-16%
CCc1nc(NCc2cccs2)c2nnn(Cc3ccccc3)c2n1	nt	-1%	5%	nt	nt	nt
Cc1cc[n+](Cc2ccc([N+](=O)[O-])cc2)cc1	-3%	3%	-4%	7%[57.1 µM]	20%[57.1 µM]	9%
O=c1cc2oc3cc(O)c(O)cc3c(-c3ccccc3O)c-2cc1O	79µM*	-4%	24µM*	-11%[57.1 µM]	?	?
O=C(NNc1cc(Cl)ccc1Cl)C1CCC1	14%	5%	27µM*	-8%[57.1 µM]	10%[57.1 µM]	?
CC1CCCCN1CCNC(=O)CN1C(=O)CSc2ccc(S(=O)(=O)N3CCCCC3)cc21 (stereo not drawn)	14%	-11%	-15%	1%	12%	-24%
O=C(c1ccccc1)n1nnc2ccccc21	?	-1%	6µM*	-2%	5µM*	-9%
CC(N)C(=O)NCC(=O)NC1CSSCC(C(=O)O)NC(=O)C(CO)NC(=O)C(C(C)O)NC(=O)C(Cc2ccccc2)NC(=O)C(C(C)O)NC(=O)C(CCCCN)NC(=O)C(Cc2c[nH]c3ccccc23)NC(=O)C(Cc2ccccc2)NC(=O)C(Cc2ccccc2)NC(=O)C(CC(N)=O)NC(=O)C(CCCCN)NC1=O (stereo not drawn)	2%	nt	nt	nt	nt	?
CCOC(=O)c1nnc2cc(-c3ccccc3)nn2c1C	-23%	1%	-8%	-6%	11%[57.1 µM]	14%
CCCC(O)(CCN1CCOCC1)c1ccc(Cl)cc1 (stereo not drawn)	11%	8%	-6%	5%	?	3%
O=C1N/C(=C/c2cccn2-c2ccccc2)C(=O)N1Cc1ccc(F)cc1	45µM*	18%	-2%	10%[57.1 µM]	6%[57.1 µM]	1%
N#Cc1ccc(-n2nccc2-c2cnc3n(c2=O)CCS3)cc1	22%	-5%	27µM*	2%	12%	?
O=C1/C(=C\c2ccccc2)CN(C(=O)CCN2CCCCC2)C/C1=C/c1ccccc1	nt	3%	?	-9%	5µM*	32µM*
COc1ccc(CNC(=O)Nc2ccc(OC)cc2)cc1	16%	15%	-4%	13%	25%	8%
O=C(NNC(=O)c1cc(O)c(O)c(O)c1)NC1CCCCC1	10µM*	7%	?	18%[57.1 µM]	15%[57.1 µM]	-3%
COc1cccc(/C=N/NC(=O)C(=O)N/N=C/c2cccc(OC)c2OC)c1OC	25%	-4%	-11%	1%[57.1 µM]	-7%[57.1 µM]	-9%
Cc1ccccc1Nc1nc(-c2sc(NC(=O)c3ccccc3)nc2C)cs1	25µM*	nt	nt	nt	nt	nt
COc1ccccc1N(C(=O)c1snc(C(N)=O)c1N)C(C(=O)NC1CCCC1)c1ccco1 (stereo not drawn)	8%	-17%	-3%	38%	4%	-7%
Cc1ccc(-c2cccc(NC(=O)C3C(C(=O)O)[C@@H]4C=C[C@H]3C4)c2)o1 (stereo partly drawn)	7.9µM*	8%	-4%	5%	?	19%
COc1ccc(/C=N\NC(=O)c2sccc2C)cc1Cn1nc(C)cc1C	1%	4%	6%	2%	16%	4%
COc1ccc(S(=O)(=O)Oc2c(OC)cc(C(=S)N3CCOCC3)cc2OC)cc1	28µM*	2%	27µM*	5%	10%	?
Cc1ccc(CNC(=O)C2CCC(=O)N(Cc3cccc(C(F)(F)F)c3)C2)o1 (stereo not drawn)	nt	-1%	-11%	8%	35µM*	?
Cc1cc(C)cc(NC(=O)c2cccc(C(=O)Nc3cc(C)cc(C)c3)n2)c1	56µM*	6%	-7%	6%[57.1 µM]	7%[57.1 µM]	-3%
CS(=O)(=O)N1CCC(C(=O)N2CCN(c3ccccc3F)CC2)CC1	10%	-2%	19µM*	6%[57.1 µM]	4%[57.1 µM]	?
O=C(O)c1ccccc1C(=O)Nc1n[nH]c(=S)s1	10µM*	6%	27µM*	0%[57.1 µM]	-17%[57.1 µM]	?
SMILES	Sfp inh	IDH1 R132H inh	PLK1 PBD inh	TrxR1 substrate	rTrxR1 inhibitor	VDR inh
COCC(=O)N1CCC2(CCCN(c3cccc(-c4ccccc4)c3)C2)CC1	-22%	nt	nt	nt	nt	50µM*
COc1cc(/C=C/[N+](=O)[O-])ccc1OCc1cccc(C(=O)O)c1	14µM*	10%	6µM*	-12%	32µM*	20µM*
CCc1ccc(S(=O)(=O)c2nnn3c2nc(Nc2cc(OC)cc(OC)c2)c2cc(Cl)ccc23)cc1	nt	-2%	nt	6%	40%	5%
CCN(CC)C(=S)SCC(=O)c1ccccc1	14%	18%	-8%	-13%	-8%	17%
O=C(c1ccc2nc(-c3ccco3)c(-c3ccco3)nc2c1)N1CCN(c2ccccc2)CC1	?	0%	-11%	-10%	?	0%
Cn1cncc1C#Cc1ccc2c(=O)c3ccccc3oc2c1	nt	-10%	3%	18%	19%	0%
Cc1cc(NC(=O)CCNS(=O)(=O)c2cccc3nsnc23)ccc1Br	nt	1%	nt	-4%	3%	1%
N[C@H](C(=O)O)c1cc(O)cc(O)c1	45µM*!	nt	nt	1%[57.1 µM]	14%[57.1 µM]	-8%
CC(=O)c1cccc(NC(=O)c2cc(S(=O)(=O)N3CCOCC3)cs2)c1	6%	-6%	-8%	-2%	5%	-24%
CC(=O)C1=C(C)NC(SCC(N)=O)=C(C#N)C1c1ccco1 (stereo not drawn)	89µM*	-6%	-1%	-13%	-23%	-5%
Cc1ccc2nc(Cl)c(/C=C/C(=O)c3ccco3)cc2c1	-4%	8%	-22%	11%[57.1 µM]	-5%[57.1 µM]	18µM*
CC(C)C1C(C#N)=C(N)SC(N)=C1C#N	?	1%	-13%	-3%	-26%	4%
Cc1cc(C)c(S(=O)(=O)Nc2ccc[nH]c2=O)c(C)c1	50µM*	5%	1%	4%[57.1 µM]	18%	10%
CC1CCc2c(sc(NC(=O)Cn3nc(C(F)(F)F)c4c3CCCCC4)c2C#N)C1 (stereo not drawn)	50µM*	-5%	27µM*	12%	22%	-21%
CCCCn1cnc2c(=S)nc(N)[nH]c21	14µM*	-1%	-8%	-5%	-20%	5%
COc1ccc(C2NCCc3c2[nH]c2ccccc32)cc1CSc1nc2ccccc2s1 (stereo not drawn)	45µM*	3%	?	-15%	-21%	5%
C/C(=N\OC(=O)Nc1ccc(Cl)cc1)c1ccc(F)c(F)c1	7%	0%	1%	1%	12%	3%
CC(=O)/C=C/c1ccc2c(c1)S(=O)(=O)N(C1CCCC1)[C@H]2CC(C)=O	nt	nt	nt	-5%	-6%	nt
CC(=O)N(CCC(Cc1ccccc1)c1ccc2c(c1)OCO2)Cc1ccc(Cl)cc1 (stereo not drawn)	?	7.4µM*	0%	-5%	7%	3%
